Sampled rows, rich in hits. Any-hit rate of the full collection: about 7.9%.
FMDV inh: blocks foot and mouth disease virus. FMDV antiviral cell-based qHTS. Potency, µM (series often up to 57.9 µM), inactives show top-dose activity change, negative = inhibition, most hits filed as inhibitors. 410,000 compounds, 1.2% hits. AID 1159524; calls by dose curve; tested in HEK293T cells; further: read-out not given here; potency means the concentration at half of the fitted maximal effect; nearly all actives have a fitted effect of over 45% in size
Lassa entry inh: Lassa virus entry inhibition; Potency, µM (series often up to 37.9 µM), without a hit: at the highest dose activity change, negative = inhibition, actives largely listed as inhibitors; Lassa virus pseudotype entry inhibition, cell reporter; 300,000 compounds, 1.2% hits; calls by dose curve; tested in HEK293 cells; further: potency means the concentration at half of the fitted maximal effect; nearly all actives have a fitted effect of over 50% in size
HCV inh: inhibitors of hepatitis C virus infection; Huh7.5.1 HCVcc-Cre infection, luciferase reporter, 44 h; Potency, µM (doses to about 41.8 µM), without a hit: top-dose activity change, negative = inhibition, usual class: inhibitors; 340,000 compounds, 3.4% hits; AID 651820; active means well fitted inhibition curve with a large enough effect; inconclusive means small, poorly fitted or top-dose-only effect, or another doubt; inactive means no such curve, though single readings can be large or run the other way; further: potency means the concentration at half of the fitted maximal effect
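Reporter virus HCVcc-Cre (~0.5 moi) infects cells exposed to compound; seeding density 1,000 cells/well with 4 h settling beforehand. Luminescence, 15 sec read, taken 44 h post-infection following a 15 min RT substrate incubation.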
MARV entry inh: Marburg virus entry inhibition; Marburg virus pseudotyped entry inhibition, cell reporter; Potency, µM (series often up to 37.8 µM), for inactives: at the top dose activity change, negative = inhibition, hits mostly inhibitors; 300,000 compounds, 1.8% hits; calls by dose curve; tested in HEK293 cells; further: potency means the concentration at half of the fitted maximal effect
HCMV inh: human cytomegalovirus inhibition. HFF cells, HCMV-luciferase reporter, 72 h; hits give low values. activity change, negative = inhibition, % at 57.5 µM. 410,000 compounds, 4.5% hits; in the data active means activity change below about -60%; inconclusive means no clear call, values can overlap the other calls; inactive means above about -39%
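HFF cells seeded 16 h at 37C, treated with compounds, infected with luciferase-reporter HCMV at MOI 1 PFU/cell; luciferase read at 72 h post infection, normalized to buffer-only and Salinomycin controls.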
Starred values were filed as active, the others as inactive; ? = inconclusive; . = not tested or not shown; [ ] = another dose, or the depositor's remark. On the % scale 0 is the no-effect control and ±100 the full control effect.

SMILES	FMDV inh	Lassa entry inh	HCV inh	MARV entry inh	HCMV inh
COC(=O)C1=C(C(=O)OC)[C@@H]2Nc3ccccc3[C@@]23C[C@@H](C(=O)OC)N(C(=O)NC(C)(C)C)C3=N1	.	.	.	2%[14.2 µM]	.
Cn1c(=O)c2cc(NC(=O)NCc3ccc(F)cc3)ccc2n1C/C=C/c1ccccc1	20%	.	.	.	-63*
O=C(Nc1nc(-c2ccc(S(=O)(=O)N3CCCCCC3)cc2)cs1)c1ccccc1	11µM*	?	?	-25%	-73*
CN1c2ccccc2N(C)C1(C)c1ccccc1	0%	?	-5%	?	-93*
CCc1cccc(OCC(=O)Nc2ccc(S(=O)(=O)N3CCCC3)cc2)c1	-29%	-29%[46.1 µM]	11µM*	-14%[46.1 µM]	-27
CCN(CC)CCN1C(=O)c2ccccc2NC1c1ccc(F)cc1 (configuration not stated)	12%	10%	-18%	9%	20
COc1ccc(-c2csc(NCc3ccco3)n2)cc1C	91%	-4%	-20%	4%	.
CC1CCCC(NC(=O)C2CCN(S(=O)(=O)c3cccc4nonc34)CC2)C1C (configuration not stated)	3%	6%	8%	-12%[46.1 µM]	34
O=C1Nc2ccc(Br)cc2/C1=C/C(=O)c1ccc2c(c1)OCO2	28µM*	.	?	.	-100*
Cc1ccccc1NC(=O)c1c(C)oc2ccc(O)c(CN3CCN(C)CC3)c12	-11%	0%[46.1 µM]	.	?	-14
CCC(=O)Nc1nnc(S(=O)(=O)N(CC)c2ccc(Cl)cc2)s1	3%	.	8%	.	-67*
CCOC(=O)c1ccc(CN2C(=O)C(n3cccc3)c3ccccc32)o1 (configuration not stated)	.	.	.	.	11
COc1ccc(CNC(=O)CCc2cn(C)c3ccccc23)cc1	8%	9%[46.1 µM]	.	.	11
CCN(c1ccccc1)S(=O)(=O)c1ccc(OC)c(NC(=O)C2=NN(c3ccccc3)C(=O)CC2)c1	-4%	0.32µM*	?	?	-17
Cn1c2ccccc2c2cnn(CC(=O)NCCCN3CCN(c4ccccc4F)CC3)c(=O)c21	-8%	0%[46.1 µM]	10µM*	-29%[46.1 µM]	-15
COc1ccc(NS(=O)(=O)c2cc(NC(=O)c3cccnc3Cl)ccc2N2CCCC2)cc1	72%	.	?	.	10
COc1ccc(C(=O)N2CCC2(C)C(=O)O)cc1C(F)(F)F (configuration not stated)	-13%	.	.	.	13
COc1ccc(-c2c(C(=O)c3ccccc3)[nH]c(N)c2C(=O)c2ccccc2)cc1OC	-22%	.	.	.	-70*
CCC(C(=O)OCC(=O)Nc1ccc(Cl)c(S(=O)(=O)N(C)C)c1)c1ccccc1 (configuration not stated)	?	?	8%	11µM*	?
OC(C#Cc1ccccn1)c1cccs1 (configuration not stated)	4%	-26%	?	?	-62*
O=C(CN1C2CCCC1CC(NC(=O)C1CCCCC1)C2)NCc1ccc(F)cc1 (configuration not stated)	-26%	.	?	.	-24
Cc1cccc(Cn2c(SCc3ccc(C(=O)NCc4cccs4)cc3)nc3cccnc32)c1	0%	?	.	.	-35
CN1/C(=C/C(=S)NC(=O)C2(C)CC2(Cl)Cl)C(C)(C)c2ccccc21 (configuration not stated)	-23%	13%[46.1 µM]	?	?	-69*
S=C(c1ccc(-c2ccc(Br)cc2)o1)N1CCOCC1	18%	-26%	?	?	125
CCc1nc2ccccc2c(C(=O)NCc2ccccc2)c1C	-7%	7%	-15%	-4%	-68*
SMILES	FMDV inh	Lassa entry inh	HCV inh	MARV entry inh	HCMV inh
Cc1ccsc1/C=N/Nc1nc2ccccc2s1	-10%	?	?	?	11
CCc1c(C)c2ccc(O)c(CN3CCCC3)c2oc1=O	-3%	?	-1%	11%[46.1 µM]	35
Cc1ccc(Cn2ncc3c(N4CCCC4)ncnc32)cc1	-25%	0%	?	-2%	-28
CNc1cncc(-c2ccc(C)cc2)n1	47%	.	.	.	11
Cc1ccc(C(=O)NCC(=O)NC2CCCCCC2)cc1	55%	25%	-4%	8%	-97*
CNc1nc(NCc2ccc(C)cc2C)c2sccc2n1	?	.	.	.	-31
CC1(C)Oc2ccc3ccc(=O)oc3c2/C(=C/NNC(N)=O)C1=O	-14%	.	-14%	.	-95*
CN(C)C=NC(=O)c1cc(C(=O)c2ccc(C(C)(C)C)cc2)c[nH]1	8%	3.2µM*	-5%	?	114
Cc1cccc(OCC(=O)Nc2ccc(S(=O)(=O)N3CCCC3)cc2)c1	?	-13%	-14%	-26%	-21
C[C@H](CO)N1C[C@H](C)[C@@H](CN(C)CC2CC2)Oc2c(NC(=O)Cc3ccccc3)cccc2C1=O	36%	.	3.2µM*	.	?

Source: PubChem (National Center for Advancing Translational Sciences (NCATS))
